Literature values in PubChem BioAssay AID977611.
About 3,900 (100%) of roughly 3,900 compounds were called active. The limit is not given here; nearly all actives have Kd up to about 4200 µM. So high a share suggests a set chosen from earlier hits. Some of the results follow. *1 amine or outer side, *2 acyl side, *3 side chain or, on linkers, in order; H or OH if unused. Where a SMILES comes first, the peptide text is derived from it. Non-standard residues stand in square brackets, D forms with d. Square brackets hold non-standard residues; d marks the D form. Residues, ends and D or L forms follow the SMILES beside them. Peptide text beside a SMILES is read from it. [ ]: non-standard residue; d: D form. The star is where a group is joined. Orn(CH(NH2)2) = NC(N)NCCC[C@H](N)C(=O)O; Lys(Me2) = CN(C)CCCC[C@H](N)C(=O)O; Suc = O=C(CCC(=O)[*:2])[*:1]; Bz = O=C(c1ccccc1)*

Experiment: PubChem AID 977611
Conditions: PDB protein-ligand complexes, literature Kd

C[C@H](N)C(=O)N[C@@H](CCCNC(N)N)C(=O)N[C@H](C(=O)N[C@@H](C)C(=O)O)[C@@H](C)O (H-A[Orn(CH(NH2)2)]TA-OH)
Kd (protein: WD-repeat protein 5(WDR523), PDB entry 2h9p): 192000 nM (active)

C[C@H](N)C(=O)N[C@@H](CCCNC(N)N)C(=O)N[C@H](C(=O)O)[C@@H](C)O
Kd (protein: ING4, PDB entry 2vnf): 3000 nM (active)

C[C@H](N)C(=O)N[C@@H](CCCNC(N)N)C(=O)N[C@H](C(=O)N[C@@H](CCCCN)C(=O)N[C@@H](C)C(=O)O)[C@@H](C)O (H-A[Orn(CH(NH2)2)]TKA-OH)
Kd (protein: Baculoviral IAP repeat-containing protein 5, human Survivin, PDB entry 3uef): 21000 nM (active)

C[C@H](NC(=O)CNC(=O)[C@@H](N)CS)C(=O)N[C@@H](CCCNC(N)N)C(=O)O (H-CGA[Orn(CH(NH2)2)]-OH)
Kd (protein: ?-chain of Hepatocyte growth factor-like protein, PDB entry 2asu): 1 nM (active)

C[C@@H](O)[C@H](NC(=O)CNC(=O)[C@@H](N)CCCNC(N)N)C(=O)O
Kd (protein: Proto-oncogene tyrosine-protein kinase Src, PDB entry 4hxj): 74300 nM (active)

OC[C@H]1CN[C@@H](O)[C@@H](O)[C@@H]1O
Kd (protein: MANNOSYL-OLIGOSACCHARIDE 1,2-ALPHA-MANNOSIDASE, PDB entry 4ayr): 99 nM (active)

C[C@H]1NC(=NCCC[C@H](N)C(=O)O)N[C@H]1O
Kd (protein: Advanced glycosylation end product-specific receptor V domain, PDB entry 2mov): 40 nM (active)

C[C@H](NC(=O)[C@H](CCCCN)NC(=O)[C@H](CCCCN)NC(=O)[C@H](CCCCN)NC(=O)[C@@H](NC(=O)[C@H](CO)NC(=O)CNC(=O)[C@H](CCCCN)NC(=O)[C@@H]1CCCN1C(=O)[C@H](CCC(=O)O)NC(=O)[C@@H]1CCCN1C(=O)[C@H](CCC(=O)O)NC(=O)[C@H](CCCCN)NC(=O)[C@H](CCCNC(N)N)NC(=O)[C@H](CCCCN)NC(=O)[C@H](C)NC(=O)[C@@H](N)CO)[C@@H](C)O)C(=O)N[C@@H](CCCCN)C(=O)N[C@H](C(=O)O)[C@@H](C)O (H-SAK[Orn(CH(NH2)2)]KEPEPKGSTKKKAKT-OH)
Kd (protein: Importin subunit alpha-2, PDB entry 3uvu): 42 nM (active)

C[C@H](N)C(=O)N1CCC[C@H]1C(=O)N1CCC[C@H]1C(=O)NCC(=O)N[C@H](C(=O)N[C@@H](C)C(=O)N[C@@H](CCCNC(N)N)C(=O)N[C@@H](CCCNC(N)N)C(=O)N[C@@H](CCCCN)C(=O)N[C@@H](CCCNC(N)N)C(=O)N[C@@H](CCCCN)C(=O)N[C@@H](C)C(=O)N[C@@H](CC(=O)O)C(=O)N[C@@H](CO)C(=O)O)[C@@H](C)O (H-APPGTA[Orn(CH(NH2)2)][Orn(CH(NH2)2)]K[Orn(CH(NH2)2)]KADS-OH)
Kd (protein: Signal recognition particle 43 kDa protein, chloroplast, PDB entry 2hug): 1060 nM (active)

H-AGGPTIEEVD-OH
Kd (protein: Protein UNC-45, PDB entry 4i2w): 121000 nM (active)

C[C@H](N)C(=O)N[C@@H](C)C(=O)N[C@@H](CCCCN(C)C)C(=O)N[C@@H](CO)C(=O)N[C@H](C(=O)NCC(=O)NCC(=O)O)[C@@H](C)O (H-AA[Lys(Me2)]STGG-OH)
Kd (protein: Euchromatic histone-lysine N-methyltransferase 1(Glp), PDB entry 3b95): 7000 nM (active)

H-DPGEGPST-OH
Kd (protein: Ubiquitin carboxyl-terminal hydrolase 7(USP7), PDB entry 1yy6): 860 nM (active)

CC(C)[C@H](NC(=O)[C@@H]1CCCN1C(=O)[C@@H](N)Cc1ccc(O)cc1)C(=O)N[C@@H](CCCCN)C(=O)N[C@@H](CCCCN)C(=O)N[C@@H](CCCCN)C(=O)N[C@@H](C)C(=O)N[C@@H](CCCNC(N)N)C(=O)N[C@@H](CCCCN(C)C)C(=O)N[C@@H](CO)C(=O)N[C@@H](C)C(=O)NCC(=O)O (H-YPVKKKA[Orn(CH(NH2)2)][Lys(Me2)]SAG-OH)
Kd (protein: Human Chromobox Homolog 3 (CBX3), PDB entry 3tzd): 52000 nM (active)

C[C@H](NC(=O)[C@@H](NC(=O)CNC(=O)[C@@H]1CCCN1C(=O)[C@@H]1CCCN1C(=O)[C@H](C)NC(=O)[C@H](CCCCN)NC(=O)[C@@H](N)CCC(N)=O)[C@@H](C)O)C(=O)N[C@@H](CCCNC(N)N)C(=O)N[C@@H](CCCNC(N)N)C(=O)N[C@@H](CCCCN)C(=O)N[C@@H](CCCNC(N)N)C(=O)N[C@@H](CCCCN)C(=O)O (H-QKAPPGTA[Orn(CH(NH2)2)][Orn(CH(NH2)2)]K[Orn(CH(NH2)2)]K-OH)
Kd (protein: A. thaliana cpSRP43 Delta CD3, PDB entry 3ui2): 430 nM (active)

C[C@H](N)C(=O)N[C@@H](CCCNC(N)N)C(=O)N[C@H](C(=O)N[C@@H](CCCCN(C)C)C(=O)N[C@@H](CCC(N)=O)C(=O)N[C@H](C(=O)N[C@@H](C)C(=O)N[C@@H](CCCNC(N)N)C(=O)N[C@@H](CCCCN(C)C)C(=O)N[C@@H](CO)C(=O)N[C@H](C(=O)NCC(=O)NCC(=O)N[C@@H](CCCCN)C(=O)N[C@@H](C)C(=O)N1CCC[C@H]1C(=O)NCC(=O)NCC(=O)O)[C@@H](C)O)[C@@H](C)O)[C@@H](C)O
Kd (protein: heterochromatin protein 1 (HP1), PDB entry 1guw): 1900 nM (active)

O=C1C=C(O)C(=O)C=C1O
Kd (protein: 5-chloro-2-hydroxyhydroquinone dehydrochlorinase (TftG), PDB entry 4lbp): 11400 nM (active)

CNS(=O)(=O)Nc1nccc(Cc2c(C)c3ccc(Oc4ncccn4)cc3oc2=O)c1F
Kd (protein: Dual specificity mitogen-activated protein kinase kinase 1, Human MEK1 kinase, PDB entry 3wig): 2.3 nM (active)

CC(C)C[C@H](NC(=O)[C@@H](NC(=O)CNC(=O)c1ccccc1)C(C)C)C(=O)N[C@@H](CCCCN)C(=O)N[C@@H](CCC(=O)O)C(=O)N[C@@H](Cc1ccc(O)cc1)C(=O)NCC(=O)N[C@H](C(=O)O)C(C)C (Bz-GVLKEYGV-OH)
Kd (protein: NAD-DEPENDENT PROTEIN DEACYLASE SIRTUIN-5, MITOCHONDRIAL zebrafish Sirtuin 5, PDB entry 4utr): 700 nM (active)
Kd (protein: NAD-DEPENDENT PROTEIN DEACYLASE SIRTUIN-5, MITOCHONDRIAL zebrafish Sirtuin 5, PDB entry 4utv): 8200 nM (active)
Kd (protein: NAD-DEPENDENT PROTEIN DEACYLASE SIRTUIN-5, MITOCHONDRIAL zebrafish Sirtuin 5, PDB entry 4utx): 5780 nM (active)
Kd (protein: NAD-DEPENDENT PROTEIN DEACYLASE SIRTUIN-5, MITOCHONDRIAL zebrafish Sirtuin 5, PDB entry 4uu7): 830 nM (active)
Kd (protein: NAD-DEPENDENT PROTEIN DEACYLASE SIRTUIN-5, MITOCHONDRIAL zebrafish Sirtuin 5, PDB entry 4uu8): 290 nM (active)
Kd (protein: NAD-DEPENDENT PROTEIN DEACYLASE SIRTUIN-5, MITOCHONDRIAL zebrafish Sirtuin 5, PDB entry 4uua): 5780 nM (active)

CC(C)C[C@H](NC(=O)[C@@H](NC(=O)CNC(=O)c1ccccc1)C(C)C)C(=O)N[C@@H](CCCCNC(=O)CCC(=O)O)C(=O)N[C@@H](CCC(=O)O)C(=O)N[C@@H](Cc1ccc(O)cc1)C(=O)NCC(=O)N[C@H](C(=O)O)C(C)C (Bz-GVLK(Suc)EYGV-OH)
Kd (protein: NAD-DEPENDENT PROTEIN DEACYLASE SIRTUIN-5, MITOCHONDRIAL zebrafish Sirtuin 5, PDB entry 4utn): 710 nM (active)

CC(=O)n1ccc2nc3ccc(Cl)cc3c-2c1
Kd (protein: Bromodomain adjacent to zinc finger domain protein 2B BAZ2B Bromodomain, PDB entry 4nra): 65000 nM (active)
